# Compound activity from PubChem BioAssay.
# Sm TGR inh: inhibitors of Schistosoma mansoni thioredoxin glutathione reductase; Q962Y6; purified TGR, DTNB reduction, TNB absorbance 405 nm; Potency, µM (series often up to 114 µM), without a hit: at the highest dose activity change, negative = inhibition, usual class: inhibitors; 3% of 360,000 active; AID 485364; note: potency is the fitted concentration of half-maximal effect; % is set by controls: 0 for no effect and ±100 for the full control effect; nearly all actives have a fitted effect of over 60% in size
#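 TGR 20 nM + NADPH 100 uM (dispensed conc.), cpd preinc 15 min RT; start with NADPH (500 uM addition) then DTNB (15 mM addition). Kinetic TNB absorbance, 405 nm filter. Four-parameter Hill fit across titration.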
# Cycloheximide cs: counter-screen hit for Shiga toxin inhibitors, cycloheximide | max response, % | AID 2314 | cell reporter, cycloheximide protein synthesis inhibition counterscreen | 12% of 300,000 active; in the data active = max response mostly above about 13%, no sharp cut-off; inactive = mostly below about 14%; note: read at 38.3 µM for the half of the compounds with a filed dose; 0% is about no effect
# Pf growth 48h: P. falciparum growth inhibition at 48 hours (one generation). 5.9% of 310,000 active. Potency, µM (top dose mostly 28.7 µM), for the others: at the highest dose activity change, negative = inhibition, usual class: inhibitors. AID 504832. P. falciparum luciferase growth in erythrocytes, 48 h; note: potency is the fitted concentration of half-maximal effect; % is set by controls: 0 for no effect and ±100 for the full control effect
#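 Luminescence readout; reporter = integrated firefly luciferase in P. falciparum. RBC culture at 2% hematocrit, 0.1% parasitemia final, 37 C/5% CO2; decreased signal taken as growth inhibition.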
# NS1 inh: blocks influenza NS1 protein function | Potency, µM (titrated, usually from 46.1 µM), without a hit: top-dose activity, positive = more growth | 0.4% of 270,000 active; calls by dose curve; note: potency is the fitted concentration of half-maximal effect; actives are rising curves; nearly all actives have a fitted effect of over 50% in size
#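 Compounds were scored for reversing the slow growth caused by influenza A NS1 in S. cerevisiae, measured by optical density at 600 nm. Assay medium contained 2% galactose at pH 6.0; NS1-free yeast of the same strain were the positive control.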
# Pf growth 96h: inhibits malaria parasite growth, 96 h. 6.9% of 320,000 active. AID 504834. Potency, µM (top dose mostly 28.7 µM), for inactives: at the top dose activity change, negative = inhibition, usual class: inhibitors. P. falciparum luciferase reporter growth, 96 h; note: potency is the fitted concentration of half-maximal effect; % is set by controls: 0 for no effect and ±100 for the full control effect
#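 Cell-based qHTS: luciferase-tagged P. falciparum in erythrocytes (2% hematocrit, 0.05% parasitemia final) incubated with compounds for 96 hours, 37 C, 5% CO2; luciferase detection reagent then added and luminescence measured.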
# Shiga toxin inh: Shiga toxin inhibition. Vero cells, Shiga toxin protein synthesis inhibition reporter. 9.2% of 290,000 active. AID 2315. inhibition, % at 38.7 µM; in the data active = inhibition mostly above about 28%, no sharp cut-off; inactive = mostly below about 43%; note: 0% is about no effect
# * hit, by the source's call; ? = inconclusive; . = no result shown; [ ] = remark or other dose. A selection: hits, their analogues and other compounds. The true share with any hit is near 21%. Unless noted, calls come from the whole dose curve; as a rule, active = well fitted curve in the direction sought with a large enough effect; inconclusive = small, poorly fitted or top-dose-only effect, or another doubt; inactive = no such curve, though single readings can be large; an effect the other way counts as inactive or inconclusive.
SMILES,Sm TGR inh,Cycloheximide cs,Pf growth 48h,NS1 inh,Pf growth 96h,Shiga toxin inh
N/C(CC(=O)Nc1ccc(F)c(Cl)c1)=N\OC(=O)c1cccs1,2%,-2,?,-1%,?,25
CCN(CC)CCCN1C(=O)C(O)=C(C(=O)c2sc(C)nc2C)C1c1ccc(C)o1 (stereo unspecified),-29%,-3,9%,-10%,12%[5.75 µM],-5
CCCC(=O)Nc1ccc2c(c1)Cc1ccccc1-2,-1%,28*,61%,-30%,?,119*
CCOc1ccc(NC(=O)c2ccc3[nH]c(C)c(C)c3c2)cc1,-3%,.,.,.,.,.
Cc1cc(NC(=O)c2c(F)cccc2Cl)no1,-1%,13*,0%,6%,82%,56*
CCOc1ccccc1NC(=O)CN1C=NS(=O)(=O)c2ccccc21,32%,.,.,.,.,.
CC[C@@H](C)[C@H](NC(=O)OCc1ccccc1)c1nnc([C@@H](NC(=O)OCc2ccccc2)[C@@H](C)CC)o1,11%,1,10µM*,4%,10µM*,-1
CCOC(=O)c1ccc(N2C(=O)c3[nH]nc(-c4ccc(OC)cc4)c3C2c2ccc(C)cc2)cc1 (stereo unspecified),5%,.,.,.,.,.
Cc1csc(NC(=O)c2ccccc2[N+](=O)[O-])n1,-27%,-5,.,0%,74%,-18
O=C(NCC1CCCO1)c1ccccc1 (stereo unspecified),1%,3,28%,10%,?,27
O=C(N/N=C/C(Br)=C/c1ccccc1)c1ccc([N+](=O)[O-])cc1,6%,11,-8%,-6%,18%,4
CC(NC(=O)CCl)c1ccc(Cl)c(Cl)c1 (stereo unspecified),16µM*,1,.,2%,3.7µM*,-2
CCOc1ccc(OCCC(=O)OCC(=O)Nc2ccc3c(c2)OCCO3)cc1,-18%,.,-2%,.,11%,.
CC(C)(C)c1csc(NC(=O)C2=COCCO2)n1,1%,.,203%,.,161%,.
Cc1cc(C)cc(NC(=S)N=Nc2c(O)n(C)c3ccc(S(=O)(=O)N4CCOCC4)cc23)c1,41%,-2,2.1µM*,12%,?,-3
Cc1nnc2c(N(C)S(=O)(=O)c3ccccc3)nc3ccccc3n12,-9%,-7,13%,-7%,?,1
Cc1ccc(S(=O)(=O)c2cn(CC(=O)Nc3ccccc3C)c3cc4c(cc3c2=O)OCO4)cc1,-1%,.,.,.,.,.
COc1ccc(S(=O)(=O)N(CCc2ccccc2)CC(=O)Nc2cc(C)cc(C)c2)cc1OC,3%,.,.,.,.,.
CCCOC(C(=O)OC1CCN(C)CC1)(c1ccccc1)c1ccccc1,.,.,12µM*,.,12µM*,.
CCCNC(=O)c1ccc(N2CCC3(CC2)CC(c2ccccc2)=NO3)c(NC(=O)c2cccc(OC)c2)c1,-4%,1,?,-32%,2.1µM*,-3
COC(=O)C1=C(C)N(Cc2ccccc2)C(=NCc2ccccc2)N[C@H]1c1cccc(F)c1,-21%,-4,?,-6%,9.3µM*,-6
O=C(CSCc1ccc(F)cc1)Nc1ccc(F)cc1,5%,17,1%,-9%,6.6µM*,19
COc1cccc2cc(C(=O)NCc3ccco3)c(=O)oc12,-2%,34*,11%,1%,-15%,74*
COc1ccc(-c2nnc(SCC(N)=O)n2N)cc1,5%,1,33%,2%,?,25
COc1ccccc1CNC(=O)C(CCSC)NC(=O)C1CCC(C)CC1 (stereo unspecified),-6%,-6,.,-9%,?,-3
CN(CCCC1CCCC1)C(=O)CCc1nnc(-c2ccccc2)o1,.,32*,2%,-9%,18%,53*
O=C(/C=C/c1ccc(O)c(O)c1)NC(=O)c1ccccc1O,-29%,15,73%,5%,150%,24
Cc1ccc(NC(=O)c2cnccn2)cc1,0%,34*,376%,.,?,72*
COCCOC(=O)c1[nH]c2c(c1C)C(=O)CC(c1ccccc1)C2 (stereo unspecified),0%,4,?,-1%,?,3
